# Measurements reported in publication PMC7862700, “An all-to-all approach to the identification of sequence-specific readers for epigenetic DNA modifications on cytosine”.
# Assays:
# Assay in all cases: DAPPL (digital affinity profiling via proximity ligation, sequencing); 10 mM Tris-HCl pH 7.5, 50 mM NaCl, 1 mM DTT, 4% glycerol, room temperature, 30 min; GST-TFs on glutathione beads, 16-mer random dsDNA library, 0.1% formaldehyde crosslink after washing; high values mean tight binding
# Conditions in all cases: protein: recombinant; tags: N-terminal GST; dsDNA, one strand shown
# ETV1 = ETV1 (Homo sapiens, UniProt P50549 1-477)
# ETV1, sequence (P50549 whole entry, the tested form may be a part): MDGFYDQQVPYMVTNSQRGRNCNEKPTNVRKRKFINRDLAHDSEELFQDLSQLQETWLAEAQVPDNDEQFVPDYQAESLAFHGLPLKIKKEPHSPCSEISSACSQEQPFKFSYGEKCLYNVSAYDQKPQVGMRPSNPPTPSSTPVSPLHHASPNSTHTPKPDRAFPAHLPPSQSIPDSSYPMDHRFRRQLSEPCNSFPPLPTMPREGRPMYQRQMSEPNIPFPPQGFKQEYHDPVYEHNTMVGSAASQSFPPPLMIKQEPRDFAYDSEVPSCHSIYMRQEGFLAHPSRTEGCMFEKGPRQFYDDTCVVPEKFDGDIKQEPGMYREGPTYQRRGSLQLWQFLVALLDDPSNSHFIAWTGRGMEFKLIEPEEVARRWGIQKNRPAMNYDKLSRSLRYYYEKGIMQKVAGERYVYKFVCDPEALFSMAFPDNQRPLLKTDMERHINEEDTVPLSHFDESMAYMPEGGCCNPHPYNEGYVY
# Method in brief: (§1)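 In yeast, human transcription factors were expressed with a GST fusion, then pulled down on glutathione beads and given DNA barcodes. Pooled with a tag-only sample, they were exposed to 200 nmole of a 16-mer random double-stranded DNA library (Tris/NaCl/DTT/glycerol buffer, room temperature, 30 min), washed, crosslinked with 0.1% formaldehyde, proximity-ligated using BsaI/T4 ligase for 1 h at 37 °C, PCR-amplified and read on an Illumina NextSeq500. Each hexamer's frequency of reads for a factor, divided by the matching frequency for the tag-only sample, gives the binding signal.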
# ERF = molecular target: T1, ERF (Homo sapiens, UniProt P50548 1-548)
# T1 sequence: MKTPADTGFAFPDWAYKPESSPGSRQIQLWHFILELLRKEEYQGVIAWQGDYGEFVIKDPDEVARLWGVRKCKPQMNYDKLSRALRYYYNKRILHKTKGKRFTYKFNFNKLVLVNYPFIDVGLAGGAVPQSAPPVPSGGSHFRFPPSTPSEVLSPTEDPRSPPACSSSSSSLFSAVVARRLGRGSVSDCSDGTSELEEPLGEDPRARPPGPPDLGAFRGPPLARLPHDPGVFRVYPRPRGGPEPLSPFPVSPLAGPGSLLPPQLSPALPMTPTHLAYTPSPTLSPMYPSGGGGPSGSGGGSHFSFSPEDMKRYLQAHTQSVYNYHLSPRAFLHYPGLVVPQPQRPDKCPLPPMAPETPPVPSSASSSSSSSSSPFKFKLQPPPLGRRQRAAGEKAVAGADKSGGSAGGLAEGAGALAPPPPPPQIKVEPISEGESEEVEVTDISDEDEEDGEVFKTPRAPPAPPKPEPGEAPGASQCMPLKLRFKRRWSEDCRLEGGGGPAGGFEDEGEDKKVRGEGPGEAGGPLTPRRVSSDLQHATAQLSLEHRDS
# Method in brief: as §1
# ETV3L = molecular target: T2, ETV3L (Homo sapiens, UniProt Q6ZN32 1-361)
# T2 sequence: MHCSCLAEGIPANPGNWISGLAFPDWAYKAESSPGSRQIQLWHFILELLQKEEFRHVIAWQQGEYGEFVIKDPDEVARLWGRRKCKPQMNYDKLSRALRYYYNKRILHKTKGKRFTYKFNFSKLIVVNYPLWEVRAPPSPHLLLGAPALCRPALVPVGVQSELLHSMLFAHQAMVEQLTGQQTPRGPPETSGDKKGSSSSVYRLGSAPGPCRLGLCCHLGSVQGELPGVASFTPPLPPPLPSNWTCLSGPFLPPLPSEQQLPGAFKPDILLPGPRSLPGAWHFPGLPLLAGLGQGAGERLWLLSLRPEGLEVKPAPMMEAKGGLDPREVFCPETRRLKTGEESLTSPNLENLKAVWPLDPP
# Method in brief: as §1
# ETS2 = molecular target: T3, ETS2 (Homo sapiens, UniProt P15036 1-469)
# T3 sequence: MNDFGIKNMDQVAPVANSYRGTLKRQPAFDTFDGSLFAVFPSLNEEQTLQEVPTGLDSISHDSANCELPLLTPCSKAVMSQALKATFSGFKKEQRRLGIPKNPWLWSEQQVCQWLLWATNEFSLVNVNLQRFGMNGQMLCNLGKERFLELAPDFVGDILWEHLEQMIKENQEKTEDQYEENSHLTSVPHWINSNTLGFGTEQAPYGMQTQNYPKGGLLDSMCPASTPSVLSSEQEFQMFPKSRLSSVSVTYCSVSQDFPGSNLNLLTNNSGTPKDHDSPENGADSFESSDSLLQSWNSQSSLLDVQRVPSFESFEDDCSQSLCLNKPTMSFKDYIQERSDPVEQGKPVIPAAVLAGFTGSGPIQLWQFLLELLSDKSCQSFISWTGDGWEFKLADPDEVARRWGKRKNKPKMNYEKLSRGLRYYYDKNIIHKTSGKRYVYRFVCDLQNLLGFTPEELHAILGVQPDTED
# Method in brief: as §1
# SPDEF = molecular target: T4, SPDEF (Homo sapiens, UniProt O95238 1-335)
# T4 sequence: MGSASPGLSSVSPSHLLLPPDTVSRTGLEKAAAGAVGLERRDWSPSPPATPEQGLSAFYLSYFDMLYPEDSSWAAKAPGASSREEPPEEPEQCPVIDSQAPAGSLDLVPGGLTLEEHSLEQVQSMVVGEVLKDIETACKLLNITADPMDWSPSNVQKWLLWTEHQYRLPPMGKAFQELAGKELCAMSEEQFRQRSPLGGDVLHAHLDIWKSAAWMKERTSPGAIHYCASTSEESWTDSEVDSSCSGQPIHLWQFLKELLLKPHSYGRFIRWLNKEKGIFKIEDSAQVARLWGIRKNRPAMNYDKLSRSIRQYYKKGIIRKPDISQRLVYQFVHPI
# Method in brief: as §1
# ETV7 = molecular target: T5, ETV7 (Homo sapiens, UniProt Q9Y603 1-341)
# T5 sequence: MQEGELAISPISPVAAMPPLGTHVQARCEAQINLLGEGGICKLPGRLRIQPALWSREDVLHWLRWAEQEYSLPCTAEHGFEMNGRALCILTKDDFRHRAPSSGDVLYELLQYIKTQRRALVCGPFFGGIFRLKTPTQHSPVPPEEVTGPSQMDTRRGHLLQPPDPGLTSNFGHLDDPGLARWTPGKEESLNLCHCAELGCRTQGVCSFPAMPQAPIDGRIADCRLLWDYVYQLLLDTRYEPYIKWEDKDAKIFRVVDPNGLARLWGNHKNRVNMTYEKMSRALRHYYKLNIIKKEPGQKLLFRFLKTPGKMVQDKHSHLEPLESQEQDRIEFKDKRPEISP
# Method in brief: as §1
# ELF5 = molecular target: T6, ELF5 (Homo sapiens, UniProt Q9UKW6-2 1-255)
# T6 sequence: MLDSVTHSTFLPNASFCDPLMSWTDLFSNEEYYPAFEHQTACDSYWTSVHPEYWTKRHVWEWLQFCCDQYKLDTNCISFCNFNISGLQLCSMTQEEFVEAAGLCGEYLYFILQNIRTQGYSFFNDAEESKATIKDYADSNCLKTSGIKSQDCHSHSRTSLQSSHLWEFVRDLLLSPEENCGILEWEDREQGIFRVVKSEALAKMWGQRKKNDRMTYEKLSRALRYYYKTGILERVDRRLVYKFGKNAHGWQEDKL
# Method in brief: as §1
# ETV3 = molecular target: T7, ETV3 (Homo sapiens, UniProt P41162-2 1-143)
# T7 sequence: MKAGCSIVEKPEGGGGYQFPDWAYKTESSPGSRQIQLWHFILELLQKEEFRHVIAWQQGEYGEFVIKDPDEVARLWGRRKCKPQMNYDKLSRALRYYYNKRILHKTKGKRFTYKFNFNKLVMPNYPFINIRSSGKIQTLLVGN
# Method in brief: as §1
# ETV6 = ETV6 (Homo sapiens, UniProt P41212 1-452)
# ETV6, sequence (P41212 whole entry): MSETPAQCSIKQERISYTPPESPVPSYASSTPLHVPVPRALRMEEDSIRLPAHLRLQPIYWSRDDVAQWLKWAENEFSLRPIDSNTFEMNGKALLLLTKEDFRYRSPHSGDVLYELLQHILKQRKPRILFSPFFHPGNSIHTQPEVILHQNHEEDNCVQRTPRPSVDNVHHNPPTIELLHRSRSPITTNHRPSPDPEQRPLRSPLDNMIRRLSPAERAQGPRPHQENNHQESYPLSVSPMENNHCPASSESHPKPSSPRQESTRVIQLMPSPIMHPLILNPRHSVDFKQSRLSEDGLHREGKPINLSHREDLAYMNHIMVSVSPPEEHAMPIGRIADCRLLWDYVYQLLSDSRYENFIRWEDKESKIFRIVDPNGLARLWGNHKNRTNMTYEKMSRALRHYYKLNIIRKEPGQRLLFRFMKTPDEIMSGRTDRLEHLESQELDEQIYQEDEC
# Method in brief: as §1
sequence,measurement,setting,value
AGCTCT,binding signal,ETV1,"1.25 fold enrichment (6-mer frequency, TF over GST control)"
same,binding signal,ERF,"1.16 fold enrichment (6-mer frequency, TF over GST control)"
same,binding signal,ETV3L,"1.34 fold enrichment (6-mer frequency, TF over GST control)"
same,binding signal,ETS2,"1.16 fold enrichment (6-mer frequency, TF over GST control)"
same,binding signal,SPDEF,"1.03 fold enrichment (6-mer frequency, TF over GST control)"
same,binding signal,ETV7,"1.17 fold enrichment (6-mer frequency, TF over GST control)"
same,binding signal,ELF5,"1.12 fold enrichment (6-mer frequency, TF over GST control)"
same,binding signal,ETV3,"1.21 fold enrichment (6-mer frequency, TF over GST control)"
same,binding signal,ETV6,"1.17 fold enrichment (6-mer frequency, TF over GST control)"
